Data reported in PubChem BioAssay.
Values without a mark were called inactive. For some assays here: Measured potencies and affinities stand elsewhere. Activity calls are given as the source filed them. Unless noted, no rule for the calls is given here.

Legend:
[1] = antimalarial activity against Dd2 strain (AID 2302;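 active = growth inhibition above 50% at the single 2 µM test dose, taken to imply half-maximal potency below 2 µM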;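 also: 0% = DMSO untreated growth and 100% = chloroquine plus artemisinin killed control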); settings: P. falciparum Dd2 in RBCs, LDH growth readout, 72 h; at 2 µM; hits give high values
[2] = HepG2 cytotoxicity, primary screen, cytotoxicity control for P. falciparum antimalarial project, cell-based, ATP luminescence (AID 2303;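 active = inhibition above 50%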;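 also: 0% = DMSO wells and 100% = digitonin-killed cells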); settings: HepG2 viability, 24-48 h, at 10 µM, hits give high values
[3] = target: L-lactate dehydrogenase (Plasmodium falciparum (isolate CDC / Honduras)) (UniProt Q27743); assay: PfLDH activity inhibition – cell lysate, 3D7 strain, counter-screen for P. falciparum growth inhibition project (AID 2304);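 also: 0% = vehicle and 100% = reference inhibitor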; settings: P. falciparum 3D7 crude extract, LDH APAD/NBT absorbance; at 2 µM; hits give high values
[4] = inhibition of 3D7 malaria parasite growth – strain 3D7 (AID 2306);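 also: 0% = DMSO wells and 100% = chloroquine plus artemisinin control wells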; settings: P. falciparum 3D7 erythrocytic growth, LDH absorbance, 72 h; at 2 µM; hits give high values
[5] = target: Calcium-dependent protein kinase 1 (Plasmodium falciparum (isolate 3D7)) (UniProt P62344); assay: PfCDPK1 kinase inhibitors, biochemical, TCAMS library (AID 1159585; cut-off not given, nearly all actives have IC50 up to about 0.98 µM;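 also: inhibitors leave more ATP so luminescence rises with inhibition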); settings: recombinant PfCDPK1, Kinase-Glo ATP depletion luminescence
[6] = target: Plasmodium falciparum protein kinase 6 (PK6, PF3D7_1337100) (UniProt Q8IDW1); assay: PfPK6 kinase inhibitors, biochemical, TCAMS library (AID 1159586); settings: recombinant PfPK6, Kinase-Glo ATP depletion luminescence
[7] = target: Protein kinase 7 (PK7), Plasmodium falciparum 3D7 (PF3D7_0213400) (UniProt Q7YTF7); assay: inhibition of Plasmodium PK7 catalytic activity – biochemical, TCAMS antimalarial set, Kinase-Glo luminescence (AID 1159587); settings: recombinant PfPK7, Kinase-Glo ATP depletion luminescence
[8] = target: Calcium-dependent protein kinase 4 (Plasmodium falciparum (isolate 3D7)) (UniProt Q8IBS5); assay: PfCDPK4 kinase inhibitors, biochemical, TCAMS library (AID 1159588; cut-off not given, nearly all actives have IC50 up to about 0.91 µM); settings: recombinant PfCDPK4, Kinase-Glo ATP depletion luminescence
Sequence of Calcium-dependent protein kinase 4 (Plasmodium falciparum (isolate 3D7)) (Q8IBS5 whole entry, looked up): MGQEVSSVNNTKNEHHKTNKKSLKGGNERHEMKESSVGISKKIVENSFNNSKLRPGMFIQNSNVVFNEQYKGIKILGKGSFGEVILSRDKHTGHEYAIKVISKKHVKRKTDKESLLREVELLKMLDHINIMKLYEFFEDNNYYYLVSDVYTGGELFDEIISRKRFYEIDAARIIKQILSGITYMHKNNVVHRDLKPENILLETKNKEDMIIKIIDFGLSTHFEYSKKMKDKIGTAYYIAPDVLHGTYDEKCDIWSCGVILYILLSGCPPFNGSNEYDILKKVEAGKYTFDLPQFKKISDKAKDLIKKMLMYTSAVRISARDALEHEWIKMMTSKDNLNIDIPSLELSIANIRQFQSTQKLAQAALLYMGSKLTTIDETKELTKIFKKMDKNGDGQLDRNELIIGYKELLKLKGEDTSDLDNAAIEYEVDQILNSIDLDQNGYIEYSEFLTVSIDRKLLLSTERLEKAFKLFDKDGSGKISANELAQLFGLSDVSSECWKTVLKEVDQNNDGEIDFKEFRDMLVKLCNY

Sequence of Calcium-dependent protein kinase 1 (Plasmodium falciparum (isolate 3D7)) (P62344 whole entry, looked up): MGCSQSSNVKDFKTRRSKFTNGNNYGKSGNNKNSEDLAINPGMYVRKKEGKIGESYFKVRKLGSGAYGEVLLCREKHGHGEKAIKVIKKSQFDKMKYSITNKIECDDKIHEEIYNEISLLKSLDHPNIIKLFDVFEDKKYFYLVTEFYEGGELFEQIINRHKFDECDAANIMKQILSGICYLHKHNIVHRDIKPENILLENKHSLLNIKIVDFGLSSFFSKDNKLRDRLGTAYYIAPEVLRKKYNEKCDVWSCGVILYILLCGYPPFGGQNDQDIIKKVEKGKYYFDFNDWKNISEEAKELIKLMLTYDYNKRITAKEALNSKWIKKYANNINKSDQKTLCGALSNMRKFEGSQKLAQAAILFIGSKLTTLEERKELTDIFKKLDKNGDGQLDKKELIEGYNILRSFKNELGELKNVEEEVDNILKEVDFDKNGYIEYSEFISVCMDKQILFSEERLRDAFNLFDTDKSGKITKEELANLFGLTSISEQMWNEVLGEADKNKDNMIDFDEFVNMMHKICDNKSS
Sequence of Protein kinase 7 (PK7), Plasmodium falciparum 3D7 (PF3D7_0213400) (Q7YTF7 1-343): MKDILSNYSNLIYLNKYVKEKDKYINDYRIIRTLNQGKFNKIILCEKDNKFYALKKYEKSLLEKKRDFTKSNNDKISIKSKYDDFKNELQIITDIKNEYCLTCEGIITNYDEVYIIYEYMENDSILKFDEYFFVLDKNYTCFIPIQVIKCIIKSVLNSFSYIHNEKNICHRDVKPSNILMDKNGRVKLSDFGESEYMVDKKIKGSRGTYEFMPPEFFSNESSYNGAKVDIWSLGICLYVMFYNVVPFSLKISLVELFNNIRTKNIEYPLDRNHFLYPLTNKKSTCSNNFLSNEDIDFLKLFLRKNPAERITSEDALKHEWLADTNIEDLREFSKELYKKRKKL
Sequence of L-lactate dehydrogenase (Plasmodium falciparum (isolate CDC / Honduras)) (Q27743 whole entry, looked up): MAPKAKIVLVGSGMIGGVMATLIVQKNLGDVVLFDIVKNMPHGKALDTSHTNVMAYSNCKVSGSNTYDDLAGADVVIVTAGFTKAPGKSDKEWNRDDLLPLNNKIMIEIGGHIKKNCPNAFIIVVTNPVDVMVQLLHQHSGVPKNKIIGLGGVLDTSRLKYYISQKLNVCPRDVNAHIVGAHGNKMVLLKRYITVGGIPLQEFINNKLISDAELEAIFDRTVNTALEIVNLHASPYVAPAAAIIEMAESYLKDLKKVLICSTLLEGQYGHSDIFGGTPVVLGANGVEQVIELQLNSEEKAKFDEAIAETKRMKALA
Sequence of Plasmodium falciparum protein kinase 6 (PK6, PF3D7_1337100) (Q8IDW1 1-305): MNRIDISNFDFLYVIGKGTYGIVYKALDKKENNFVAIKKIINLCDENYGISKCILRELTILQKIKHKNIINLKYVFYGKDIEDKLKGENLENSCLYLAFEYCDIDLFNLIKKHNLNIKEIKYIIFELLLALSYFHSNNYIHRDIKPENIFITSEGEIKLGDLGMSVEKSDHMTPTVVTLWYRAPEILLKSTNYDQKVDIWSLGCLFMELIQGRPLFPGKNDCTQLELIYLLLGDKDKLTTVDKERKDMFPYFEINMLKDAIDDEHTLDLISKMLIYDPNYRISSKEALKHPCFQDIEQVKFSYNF

SMILES	growth inhibition [1]	inhibition [2]	inhibition [3] [%]	growth inhibition [4]	outcome [5]	outcome [6]	outcome [7]	outcome [8]
O=C(Nc1cccc(-c2ccc(-c3nc4ccccc4[nH]3)cc2)c1)Nc1ccc2c(c1)OCO2	8%	20%	-1	90% (active)	inactive	inactive	inactive	inactive
CCO[C@H]1CN[C@H](C#Cc2cc3c(Nc4ccc(OCc5cccc(F)c5)c(Cl)c4)ncnc3s2)C1	37%	8%	2	100% (active)	inactive	inactive	inactive	inactive
COc1cc(C(=O)NCc2nn(CCN3CCC(N4CCCC4)CC3)cc2-c2ccc(Cl)c(Cl)c2)cc(OC)c1OC	-8%	16%	-1	97% (active)	inactive	inactive	inactive	inactive
Cn1nc(-c2ccc(CNC3CCc4ccccc43)cc2)c2cnc(NCCCN3CCCC3)nc21 (stereo not given)	22%	27%	-4	92% (active)	inactive	inactive	inactive	inactive
Oc1ccc(CCNc2nc(NCCCOc3cccc(CN4CCCCC4)c3Cl)nc(N3CCNCC3)n2)cc1	22%	26%	5	102% (active)	inactive	inactive	inactive	inactive
CC(C)(C)OC(=O)Cn1cnc2cc(NC(=O)c3cc([N+](=O)[O-])cc([N+](=O)[O-])c3)ccc21	97% (active)	11%	5	100% (active)	inactive	inactive	inactive	inactive
Cc1ccc(O)cc1Nc1ccnc2cc(-c3csc(CN(C)CCN(C)C)n3)ccc12	80% (active)	3%	4	101% (active)	inactive	inactive	inactive	inactive
CCCCCCN1CCCN(Cc2ccc(C(=O)Nc3ccc(C(C)C)cc3)cc2)CC1	50% (active)	40%	-4	93% (active)	inactive	inactive	inactive	inactive
COc1ccc(Nc2nccc(NCC(O)c3cccc(C(F)(F)F)c3)n2)cc1 (stereo not given)	33%	22%	-2	98% (active)	inactive	inactive	inactive	inactive
Cc1cccc2[nH]c(-c3ccc(-c4ccc(CN5CCN(CC6CCCN(C)C6)CC5)cc4)s3)nc12 (stereo not given)	99% (active)	63% (active)	-3	101% (active)	inactive	inactive	inactive	inactive
Cc1cc(NCCC(=O)NCCOc2ccccc2)nc(NCCc2ccc(F)cc2)n1	4%	14%	2	97% (active)	inactive	inactive	inactive	inactive
CN1CCN(c2cc(-c3cccnc3)nc(-c3ccncc3)n2)CC1	89% (active)	11%	1	100% (active)	inactive	inactive	inactive	inactive
Cc1c(C(=O)Nc2cc(Sc3ccc(F)cc3)cc([N+](=O)[O-])c2)sc2ncn(Cc3ccccc3F)c(=O)c12	45%	2%	5	98% (active)	inactive	inactive	inactive	inactive
O=C(N[C@@H](CC1CCCCC1)C(=O)NCCN1CCOCC1)c1ccc(O)c(-c2ccc(Cl)c(Cl)c2)c1	99% (active)	-3%	3	97% (active)	inactive	inactive	inactive	inactive
CCCCCCNC[C@@H](O)[C@H](Cc1ccccc1)NC(=O)c1cc(NCC)cc(N2CCCCS2(=O)=O)c1	98% (active)	5%	-5	100% (active)	inactive	inactive	inactive	inactive
CCOC(=O)CCCc1cc(NC2CCN(C)CC2)nc(Nc2ccc(OC)cc2)n1	17%	41%	-2	99% (active)	inactive	inactive	inactive	inactive
CN(C)CCC1CCN(CCS(=O)(=O)c2cccc(Nc3ncc(-c4cccc(F)c4)cn3)c2)CC1	12%	59% (active)	-2	96% (active)	inactive	inactive	inactive	inactive
Cc1noc(=O)c2ccc(NC(=O)C(O)(CSc3ccccc3)CC(C)C)cc12 (stereo not given)	89% (active)	-15%	0	99% (active)	inactive	inactive	inactive	inactive
CCNC(=O)N1CCc2ccc(Oc3nc(NCc4ccccc4OC)ncc3C)cc2CC1	76% (active)	-9%	-9	83% (active)	inactive	inactive	inactive	inactive
O=C(Nc1cccc(-c2csc(NC(=O)c3ccc4ccccc4c3)n2)c1)c1ccc2ccccc2c1	35%	3%	-2	89% (active)	inactive	inactive	inactive	inactive

SMILES	growth inhibition [1]	inhibition [2]	inhibition [3] [%]	growth inhibition [4]	outcome [5]	outcome [6]	outcome [7]	outcome [8]
Cc1ccc2c(c1)nc(N)n2C[C@H](O)c1ccccc1	74% (active)	-3%	7	100% (active)	inactive	inactive	inactive	inactive
NC1CCN(Cc2ccc(-c3cccc(-c4nc5ccc(F)cc5[nH]4)c3)cc2)C1 (stereo not given)	16%	47%	3	100% (active)	inactive	inactive	inactive	inactive
COc1cccc2c(NCc3ccccc3)nc(NCCCN3CCCCC3C)nc12 (stereo not given)	2%	20%	2	90% (active)	inactive	inactive	inactive	inactive
CC(Cc1ccc(NC(=O)c2ccc(CNCc3ccccc3)cc2)cc1)N(CCc1cccc(Cl)c1)C(=O)OC(C)(C)C (stereo not given)	2%	16%	-2	95% (active)	inactive	inactive	inactive	inactive
COc1ccccc1C1CCN(C2CCC(NC(=O)/C=C/c3cccc(C(F)(F)F)c3)CC2)CC1 (stereo not given)	34%	38%	-3	99% (active)	inactive	inactive	inactive	inactive
COc1ccc(CN2CCC2=O)c(OC)c1	96% (active)	0%	-6	98% (active)	inactive	inactive	inactive	inactive
CC(C)Cc1nc(N)nc(N)c1-c1ccc(Cl)cc1	3%	5%	6	96% (active)	inactive	inactive	inactive	inactive
CCN1C(=O)C(CC(=O)Nc2cccc(Cl)c2)N(Cc2ccc(OC)c(OC)c2)C1=S (stereo not given)	68% (active)	13%	-8	100% (active)	inactive	inactive	inactive	inactive
NCc1cccc(-c2ccc3ccnc(N)c3c2)c1	96% (active)	7%	0	101% (active)	inactive	inactive	inactive	inactive
O=C(Cn1c(CCc2cccc(F)c2F)cc(=O)c2ccccc21)N(Cc1ccc(-c2ccc(C(F)(F)F)cc2)cc1)C1CCN(CCN2CCOCC2)CC1	41%	53% (active)	4	101% (active)	inactive	inactive	inactive	inactive
COc1cccc(CNC(=O)c2cc(CNCc3ccccc3)ccc2-c2cccc(CNCc3ccc(-c4ccccc4)cc3)c2)c1	15%	22%	8	95% (active)	inactive	inactive	inactive	inactive
OC(c1ccc(Cl)cc1)(c1ccc(Cl)cc1)C(c1ccc(Cl)cc1)n1ccnc1 (stereo not given)	100% (active)	15%	-3	101% (active)	inactive	inactive	inactive	inactive
Cc1ccc(-c2nc(NC(=O)Nc3ccc(C(F)(F)F)cc3)sc2C)cc1Cl	86% (active)	29%	-5	99% (active)	inactive	inactive	inactive	inactive
CCc1ccc(NC(=O)c2ccc(CN3CCCN(Cc4cccc(Cl)c4)CC3)cc2)cc1	2%	50% (active)	5	84% (active)	inactive	inactive	inactive	inactive
Nc1ccc(-c2nc3ccc(-c4ccc5nc(-c6ccc(N)cc6)[nH]c5c4)cc3[nH]2)cc1	96% (active)	45%	6	101% (active)	inactive	inactive	inactive	inactive
O=C(Nc1ccc(F)c(F)c1)c1ccc(CN2CCCN(Cc3cccc(O)c3)CC2)cc1	57% (active)	43%	-1	92% (active)	inactive	inactive	inactive	inactive
CCCCCCCCN1CCN(CCCCCCNc2c3ccccc3nc3ccccc23)CC1	100% (active)	100% (active)	-4	101% (active)	inactive	inactive	inactive	inactive
Cc1cc(F)ccc1[C@H]1CNCCN1C(=O)N(C)[C@@H](C)c1cc(C(F)(F)F)cc(C(F)(F)F)c1	99% (active)	20%	1	100% (active)	inactive	inactive	inactive	inactive
O=C([C@H]1C[C@@H]1c1ccccc1)N(Cc1ccc(-c2ccc(CNCCc3ccccc3)cc2)cc1)C1CCNCC1	39%	36%	-5	96% (active)	inactive	inactive	inactive	inactive
Nc1nc(N)c2c(Cc3ccc(Br)cc3)cccc2n1	20%	28%	0	99% (active)	inactive	inactive	inactive	inactive
